# Over roughly 110,000 compounds, “z-score” has its median near -0.1; the highest 2% begin near 2. Only a selection was taken, and the highest values are over-represented in it overall. The source made the active and inactive calls.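 How the source made its calls: active means z-score in the third read window above 3 or below -3; inactive means the rest.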
# Molecular target: Metabotropic glutamate receptor 8 (Rattus norvegicus) (UniProt P70579)
# Test: mGluR8 Gi/Go-coupled signaling modulation – cell-based, rat, thallium flux, HTS, primary screen (AID 488969)
# Details: HEK293 rat mGluR8, GIRK (G protein-gated inwardly rectifying potassium channel) thallium flux, FluoZin2; at 10 µM; stronger effect = higher value; submaximal glutamate (EC20) added with thallium
# Chain of Metabotropic glutamate receptor 8 (Rattus norvegicus) (P70579 whole entry, looked up): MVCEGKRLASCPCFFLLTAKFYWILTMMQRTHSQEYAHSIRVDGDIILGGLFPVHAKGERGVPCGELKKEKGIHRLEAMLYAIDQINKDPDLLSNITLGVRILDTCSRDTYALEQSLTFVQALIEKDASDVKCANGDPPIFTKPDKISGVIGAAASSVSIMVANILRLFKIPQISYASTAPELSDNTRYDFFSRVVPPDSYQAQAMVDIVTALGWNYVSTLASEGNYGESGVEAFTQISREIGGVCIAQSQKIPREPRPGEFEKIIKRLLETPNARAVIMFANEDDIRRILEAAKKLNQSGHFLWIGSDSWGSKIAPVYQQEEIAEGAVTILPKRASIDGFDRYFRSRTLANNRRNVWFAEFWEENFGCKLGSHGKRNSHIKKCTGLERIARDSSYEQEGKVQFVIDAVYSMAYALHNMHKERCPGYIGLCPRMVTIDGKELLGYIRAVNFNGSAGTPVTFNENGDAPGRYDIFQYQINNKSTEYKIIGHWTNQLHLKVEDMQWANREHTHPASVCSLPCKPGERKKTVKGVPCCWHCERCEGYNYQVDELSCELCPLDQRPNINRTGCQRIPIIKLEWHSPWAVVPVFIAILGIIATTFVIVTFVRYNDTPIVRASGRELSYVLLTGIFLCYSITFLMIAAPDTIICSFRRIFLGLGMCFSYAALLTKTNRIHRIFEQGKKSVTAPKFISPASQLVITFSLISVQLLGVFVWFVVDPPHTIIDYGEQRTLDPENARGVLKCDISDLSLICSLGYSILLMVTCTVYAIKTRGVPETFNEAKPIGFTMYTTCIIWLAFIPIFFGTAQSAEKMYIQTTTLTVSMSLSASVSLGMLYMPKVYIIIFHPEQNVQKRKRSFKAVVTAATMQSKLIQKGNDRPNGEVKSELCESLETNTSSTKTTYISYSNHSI
row,SMILES,z-score
1,CCOc1cc(C(=S)N2CCC(O)CC2)ccc1OS(=O)(=O)c1ccc(Br)cc1,0.875
2,COC(=O)c1ccc(COC(=O)c2ccc(CS(=O)(=O)c3ccc(C)cc3)cc2)cc1,-0.331
3,SC(COCc1ccccc1)CN1CCN(Cc2ccc3c(c2)OCO3)CC1 (stereo not given),3.02 (active)
4,O=C(/C=C/c1c(Cl)cccc1Cl)N1CCN(c2ncccn2)CC1,-0.303
5,COc1cccc(N=C2SC(C(=O)Nc3ccccc3F)CC(=O)N2C)c1 (stereo not given),-0.119
6,COc1cccc(C2=NOC(C(=O)Nc3ccccc3SC)C2)c1 (stereo not given),-0.115
7,CCOC(=O)Nc1ccc(OC)cc1S(=O)(=O)N1CCCCC1,0.612
8,CC1(C)Cc2c(ccc3ccccc23)-c2nnc(-c3cccnc3)n21,3.16 (active)
9,CC(C(=O)N1c2ccccc2CCc2ccccc21)n1nnc(-c2ccc(N(C)C)cc2)n1 (stereo not given),0.255
10,FC(F)(F)c1cccc(NC(=S)Nc2ccc(Cl)cc2Cl)c1,1.29
11,Fc1ccc2nc(Nc3nc4cc5c(cc4s3)OCCO5)sc2c1,-0.101
12,CN1CCN(C(=O)c2ccccc2N(Cc2ccccc2)S(=O)(=O)c2ccccc2)CC1,-0.185
13,O=C1C(=Cc2cccn2-c2ccc(O)cc2)C(=O)c2ccccc21,-0.204
14,CCOC(=O)c1c(C)n(C)c2ccc(O)c(CN(CC)CC)c12,-2.05
15,O=C(Nc1nc(-c2ccccn2)cs1)c1ccc(Br)s1,12.3 (active)
16,NC(=O)C1CCN(Cc2nc3ccccc3c(=O)[nH]2)CC1,-0.276
17,Cc1ccc(S(=O)(=O)N2CCCC2C(=O)O)cc1 (stereo not given),0.451
18,COc1ccc(C)cc1S(=O)(=O)Nc1cccc(Cl)c1Cl,3.68 (active)
19,CCCn1nnc(NC(=O)c2ccc(Cl)cc2Cl)n1,-0.0896
20,C/C(=N/NC(=O)c1ccoc1C)C12CC3CC(CC(C3)C1)C2,0.37
21,Cc1ccc(-c2n[nH]c(=S)n2/N=C/c2cccs2)cc1,2.22
22,CCc1nc(NCCCCCO)c2nnn(Cc3ccccc3F)c2n1,-0.538
23,CCOC(=O)C(CC)(CC)/C(C)=N/NC(=O)CC#N,0.316
24,Cc1ccc(OCCCSc2ncccn2)cc1C,-0.106

row,SMILES,z-score
1,CN1CCC(=NNC(=O)C(=O)NC2CCCC2)CC1,-0.0552
2,O=C(COc1ccc(Cl)cc1Cl)NNC(=S)Nc1ccc(F)cc1,7.82 (active)
3,O=c1c2ccccc2nc(N/N=C/c2ccc(O)cc2)n1O,-0.0395
4,CC1(C)CC(=O)c2c(nc3ccccc3c2N)C1,-1.01
5,CCn1cc(CNC(=O)CCSc2nc(-c3ccco3)cc(C(F)(F)F)n2)cn1,-0.23
6,O=C(CCCOc1ccccc1)Nc1ccc2c(c1)OCCO2,0.0498
7,COc1ccccc1CNC(=S)NCCc1ccccc1,-0.133
8,CC(C)CNC(=S)Nc1ccc(Oc2ccccc2)cc1,2.69
9,CC(c1ccc(F)cc1)n1c(-c2ccc3ccccc3n2)n[nH]c1=S (stereo not given),6.84 (active)
10,O=C(c1ccco1)N1CCN(S(=O)(=O)c2ccc3[nH]c(=O)oc3c2)CC1,0.249
11,CC(CN(C)Cc1ccccc1)OC(=O)c1ccccc1F (stereo not given),0.00558
12,Cc1ccc(S(=O)(=O)NCCc2ccncc2)cc1,-0.472
13,CCOC(=O)C1CCN(S(=O)(=O)c2ccc(OCC(=O)OC)cc2)CC1,0.845
14,CC(=O)Nc1ccc(NC(=O)c2ccc(Cn3cc(Cl)cn3)cc2)cc1,-0.369
15,Cc1ccnc(SCC(=O)Nc2c(C)n(C)n(-c3ccccc3)c2=O)n1,-0.181
16,Cn1c2c(c(O)c(-c3ccccc3)c1=O)C(=O)CC(C)(C)C2,-0.119
17,Cc1ccc(-c2cc3cccc[n+]3cc2-c2ccc(C)cc2)cc1,-0.0109
18,CCOc1cc(C(=S)N2CCOCC2)ccc1OS(=O)(=O)c1ccccc1,-0.19
19,S=C(Nc1ccc(Cl)cc1)c1nc2ccccc2[nH]1,6.95 (active)
20,CCCCNC(=S)N(C)/N=C/c1ccc(OCC(=O)Nc2c(C)cc(C)cc2C)c(OC)c1,0.00502
21,COc1ccc(NC(=O)CCCn2c(=S)[nH]c3ccccc3c2=O)cc1,-0.514
22,O=S(=O)(Nc1cccnc1)c1ccc2c(c1)OCCO2,-0.833
23,Cn1c(=O)c(NC(=O)c2ccccc2)c2n(c1=S)CCCCC2,-0.181
24,S=C(NCc1ccco1)N/N=C/c1ccc(Cl)cc1,2.21

row,SMILES,z-score
1,O=C(Nc1cccc(Cl)c1)Nc1ccc(Cl)cn1,0.563
2,CC(=O)c1cccc(NC(=O)c2ccc(N(Cc3ccccc3)S(C)(=O)=O)cc2)c1,-0.207
3,S=c1[nH]nc(-c2ccccn2)n1/N=C/c1cccs1,-0.126
4,O=C(NC(=S)NCCc1ccccc1)c1ccccc1,1.9
5,Cc1noc(C)c1C(c1ccccc1)S(=O)(=O)c1ccccc1 (stereo not given),0.53
6,Cc1occc1-c1nnc(SCc2cc(=O)n3cc(Br)ccc3n2)n1C,0.0968
7,C/C(CC(=O)NC(C)C)=N\NC(=O)COc1cc(C)c(Br)cc1Br,6.24 (active)
8,Cc1ccc(N2CC3=C(C2=O)C(c2ccccc2)NC(=O)N3C)cc1 (stereo not given),-0.193
9,COc1ccc(Oc2nc(C(F)(F)F)nc3ccccc23)cc1,-0.576
10,CC1CCN(c2ccc(NC(=S)NC(=O)c3ccco3)cc2)CC1,4.93 (active)
11,CCCOc1ccccc1N/C(=N/c1nc(C)cc(C)n1)NC(=O)COc1ccc(OC)cc1,0.266
12,CC1=C(C(=O)Nc2cc(C)ccc2C)C(c2cccs2)NC(=S)N1 (stereo not given),-0.0019
13,C=CCNC(=S)NNC(=O)COc1ccc(Cl)cc1Cl,6.1 (active)
14,c1ccc(CN2C3=NCCCN3c3ccccc32)cc1,2.93
15,COc1ccccc1NC(=O)c1sc2nc(-c3ccco3)ccc2c1N,0.132
16,Cc1nn(C)c(C)c1CN(C)C(=O)c1cc2n(n1)C(C(F)(F)F)CC(c1cccs1)N2 (stereo not given),0.0534
17,Cc1ccc2cc(CN(CCN3CCCC3)C(=O)Nc3ccc(F)cc3)c(=O)[nH]c2c1C,2.05
18,O=c1nc(NCc2ccccc2Cl)cn[nH]1,0.66
19,O=C(Cc1c(F)cccc1Cl)NCC1CCCO1 (stereo not given),0.148
20,S=C(NCc1ccco1)Nc1ccc(Cl)c(Cl)c1,8.32 (active)
21,COc1ccc(Nc2cc(C)nc3ccccc23)cc1,2.44
22,Cc1cc([N+](=O)[O-])ccc1NC(=S)NC(=O)C(c1ccccc1)c1ccccc1,0.175
23,Cc1occc1C(=O)N/N=C/C1=C(N2CCOCC2)C(=C\c2ccc(Cl)cc2Cl)/CC1,0.0547
24,O=C1NC(=O)C2(COC(c3ccccc3Cl)OC2)S1 (stereo not given),-0.116

row,SMILES,z-score
1,Nc1cc(=O)[nH]c(SCC(=O)Nc2cccc(Cl)c2)n1,0.151
2,CCN(C(=O)CSc1ncccc1C(=O)OC(C)C)c1cccc(C)c1,-0.441
3,Cc1cc(NC(=O)c2ccc(S(=O)(=O)N3CCCC3)cc2)nc2c1c(=O)oc1ccccc12,0.442
4,CCOc1ccc2nc(SC3CC(=O)N(c4ccc(C)cc4)C3=O)sc2c1 (stereo not given),0.0229
5,CCN1C(c2ccccc2)=C(c2ccccc2)S/C1=C/C=C1\SC(=S)N(C)C1=O,-0.0724
6,CC(=O)c1cccc(N(CC(=O)Nc2ccc(F)cc2)S(C)(=O)=O)c1,2.52
7,C(=N\c1nccs1)/c1c[nH]c2ccccc12,-0.861
8,O=C(NCCO)c1scc2c1OCCO2,0.107
9,Cc1c(-c2ccccc2)nc2ccccc2c1C(=O)OCC(=O)Nc1ncc(C(F)(F)F)cc1Cl,0.00577
10,CCN1CCCC1CNC(=O)C1CCN(Cc2nc(-c3cccc(Br)c3)oc2C)CC1 (stereo not given),4.3 (active)
11,CC(=O)c1ccc(OC(=O)N(c2ccccc2)c2ccccc2)cc1,2.99
12,CN1CCN(CC(=O)N2c3ccccc3C(C)(c3ccccc3)CC2(C)C)CC1 (stereo not given),3.59 (active)
13,CCCN1CCN(CCCNC(=O)c2cc3c(=O)n(C)c4ccccc4c3n2C)CC1,1.48
14,CC(=O)c1cccc(NC(=S)NC(=O)c2ccccc2Cl)c1,1.17
15,Cc1cccc(NC(=O)CN2C(=O)N/C(=C/c3ccc(C)o3)C2=O)c1,0.0879
16,CC1CCC(NC(=O)Cn2cc3c(n2)CCCC3)CC1 (stereo not given),2.79
17,CS(=O)(=O)N(Cc1ccccc1)c1ccc(C(=O)NC2CCCCC2O)cc1 (stereo not given),0.252
18,CCOC(=O)c1nn(-c2ccccc2)c(=O)cc1SC(C)C,-0.0576
19,COC(=O)C1CCN(S(C)(=O)=O)CC1,-0.211
20,O=C(Nc1ccccc1)c1cccc(N2C(=O)CCC2=O)c1,-0.0312
21,Cc1[nH]n(-c2ccccc2)c(=O)c1N=Nc1nccs1,14.8 (active)
22,O=C(Nc1ccncc1)c1cccc(F)c1,0.415
23,O=C(NNc1c2ccccc2nc2ccccc12)c1ccc(O)cc1,2.21
24,Cc1ccc(C)c(NC(=O)CNS(=O)(=O)c2ccccc2)c1,-0.144

row,SMILES,z-score
1,COC(=O)c1ccc(N2CCN(S(=O)(=O)c3ccccc3)CC2)c([N+](=O)[O-])c1,-0.111
2,CCc1ccc(C(C(=O)NCc2ccc(OC)cc2)N(CCOC)C(=O)Cc2cccs2)cc1 (stereo not given),-0.37
3,CN1C(=S)SC(/[N+]([O-])=C\c2cccs2)C1(C)C (stereo not given),-0.0661
4,C/C(=N/NC(=O)c1ccc2c(c1)OCO2)c1ccc(NC(=O)C(F)(F)F)cc1,-0.151
5,CCc1ccc(OCC(=O)NNC(=O)CSc2ncnc3sc(C)c(C)c23)cc1,0.487
6,O=C(Nc1ccc(N2CCCCC2)c(Cl)c1)c1ccc2c(c1)OCCO2,-0.282
7,COc1ccc(/C(N)=N/OC(=O)Oc2ccccc2)cc1OC,-0.183
8,Cc1cc(=O)n2[nH]c(-c3ccccc3Cl)cc2n1,-0.0492
9,O=C1c2ccccc2OC2(C=Cc3ccccc3O2)N1Cc1ccccc1 (stereo not given),0.198
10,C=CCn1c(SCC(=O)Nc2sccc2C(N)=O)nc2sc(CC)cc2c1=O,-1.15
11,Nc1nonc1C(=O)NCCNCc1cc(Br)ccc1OCc1ccc(F)cc1,0.587
12,COc1cc(SC)ccc1C(=O)N(C)Cc1ccccc1,0.253
13,O=C(CSc1n[nH]c(-c2ccc(S(=O)(=O)N3CCCCC3)cc2)n1)Nc1nccs1,0.951
14,CCOC(=O)c1ccc(NC(=O)Cn2nnc(-c3ccccc3F)n2)cc1,-0.121
15,CNCCCC1Sc2ccccc2Oc2ccccc21 (stereo not given),2.85
16,Cc1nnc(SCC(=O)N2CCCc3ccccc32)[nH]c1=O,-0.411
17,c1ccc(COc2ccc(Nc3ncnc4nc[nH]c34)cc2)cc1,0.0418
18,S=c1nc(-c2ccccc2)oc2c1CCCC2,-0.0866
19,CC(=O)c1cnc(N(C)C)s1,0.141
20,Cc1cccc(OCC(O)CN2C(C)(C)CC(O)CC2(C)C)c1 (stereo not given),9.44 (active)
21,COc1ccc(C2SCC(=O)N2CC23CC4CC(CC(C4)C2)C3)cc1 (stereo not given),-0.23
22,CCOC(=O)c1sc(NC(=S)NC(=O)c2ccccc2Cl)c(C(=O)OCC)c1C,0.214
23,O=C(NC(=S)NNC(=O)c1cccs1)c1ccco1,1.08
24,Cc1cc(C)nc(N2CCC(C(=O)Nc3ccc(Oc4ccccc4)cc3)CC2)n1,-0.163

# Reference: PubChem BioAssay AID488969 (Vanderbilt High Throughput Screening Facility, 2010)
